Measured values reported in PubChem BioAssay (Tox21).
Records with an inconclusive call do not appear. A call without a number means that no potency is given here. The source made the active and inactive calls. Unless noted, calls follow the shape of the dose curve; as a rule, active = well fitted curve in the direction sought with a large enough effect in the repeat runs; inconclusive = weak or mixed curves; inactive = flat fitted curve, though single readings scatter.

Experiments:
[1] = qHTS assay to test for compound auto fluorescence at 535 nm (green) in HEK293 cells (AID 720680)
[2] = qHTS assay to test for compound auto fluorescence at 460 nm (blue) in HEK293 cell free culture (AID 720681)
How it was run: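 Blue fluorescence (Ex 405/Em 460 nm, triamterene-equivalent) was read immediately after pin transfer of compound or DMSO into medium (DMEM, 10% FBS) without cells.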

[3] = qHTS assay to test for compound auto fluorescence at 535 nm (green) in HEK293 cell free culture (AID 720682)
How it was run: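 Read-out: 485/535 nm fluorescence intensity, calibrated against fluorescein. Medium only (DMEM + 10% FBS, no cells); test compound or DMSO vehicle added by pintool before plate reading.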

[4] = qHTS assay to test for compound auto fluorescence at 590 nm (red) in HEK293 cell free culture (AID 720683)
How it was run: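 Red-channel autofluorescence of compounds in culture medium (DMEM, 10% FBS), no cells, measured at 540/590 nm. Rose Bengal sodium is the reference fluorophore for equivalence.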

[5] = qHTS assay to test for compound auto fluorescence at 590 nm (red) in HepG2 cell free culture (AID 720684)
How it was run: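 Cell-free; medium MEM + 10% FBS; compound or DMSO added by pintool; read Ex 540/Em 590 nm; Rose Bengal sodium as red reference fluorophore.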

[6] = qHTS assay to test for compound auto fluorescence at 460 nm (blue) in HepG2 cell free culture (AID 720685)
How it was run: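 Cell-free plates of MEM plus 10% FBS received 23 nL compound or DMSO vehicle; blue-channel (405/460 nm) intensity scored against triamterene as reference fluorophore.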

[7] = qHTS assay to test for compound auto fluorescence at 460 nm (blue) in HepG2 cells (AID 720687)
How it was run: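 Blue-channel autofluorescence (Ex/Em 405/460 nm, triamterene-equivalent) was measured after 1 hr compound exposure at 37 C, 5% CO2. Cells were HepG2, plated overnight at 37 C in MEM plus 10% FBS.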

[8] = target: Glucocorticoid receptor (Homo sapiens) (UniProt P04150); test: qHTS assay to identify small molecule agonists of the glucocorticoid receptor (GR) signaling pathway (AID 720691; active = well fitted activation curve with a large enough effect in the signal ratio in the repeat runs, not every such curve was filed as active; the % refers to the signal ratio)
Chain of Glucocorticoid receptor (Homo sapiens) (P04150 whole entry, looked up): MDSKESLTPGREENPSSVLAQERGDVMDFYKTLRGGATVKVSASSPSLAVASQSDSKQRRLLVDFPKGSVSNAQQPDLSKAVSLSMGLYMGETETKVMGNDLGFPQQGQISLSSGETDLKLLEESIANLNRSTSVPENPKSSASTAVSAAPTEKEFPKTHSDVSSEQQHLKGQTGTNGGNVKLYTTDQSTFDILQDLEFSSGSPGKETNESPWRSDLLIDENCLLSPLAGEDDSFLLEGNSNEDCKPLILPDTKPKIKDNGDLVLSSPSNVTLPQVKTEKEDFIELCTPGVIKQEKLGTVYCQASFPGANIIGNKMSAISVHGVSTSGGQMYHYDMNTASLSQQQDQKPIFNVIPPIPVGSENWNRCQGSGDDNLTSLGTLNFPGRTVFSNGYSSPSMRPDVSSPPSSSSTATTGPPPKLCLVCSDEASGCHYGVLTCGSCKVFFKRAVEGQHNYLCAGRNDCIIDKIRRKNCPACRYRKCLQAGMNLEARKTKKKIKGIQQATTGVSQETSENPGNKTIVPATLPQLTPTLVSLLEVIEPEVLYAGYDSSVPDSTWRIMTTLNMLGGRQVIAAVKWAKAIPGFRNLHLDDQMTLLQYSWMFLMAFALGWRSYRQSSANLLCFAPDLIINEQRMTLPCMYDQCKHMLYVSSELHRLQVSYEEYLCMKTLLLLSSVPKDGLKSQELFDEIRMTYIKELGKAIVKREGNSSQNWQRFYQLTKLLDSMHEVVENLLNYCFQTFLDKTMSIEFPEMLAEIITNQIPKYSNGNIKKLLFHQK
How it was run: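 A HeLa cervical cancer line expressing GR and a glucocorticoid response element-driven beta-lactamase gene is treated with compounds for 18 h; LiveBLAzer B/G FRET substrate is then applied and fluorescence read.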

[9] = target: Glucocorticoid receptor (Homo sapiens) (UniProt P04150); test: qHTS assay to identify small molecule antagonists of the glucocorticoid receptor (GR) signaling pathway (AID 720692; active = well fitted inhibition curve with a large enough effect in the signal ratio in the repeat runs, not every such curve was filed as active; the % refers to the signal ratio; also: potency is read from the fitted curve at half-maximal effect)
How it was run: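 GRE-bla HeLa line, dex-stimulated (5 nM final). Compound exposure 18 h, 37 C. Beta-lactamase FRET read after 2 h RT substrate.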

[10] = qHTS assay to test for compound auto fluorescence at 535 nm (green) in HepG2 cell free culture (AID 720686)

Row | Compound | outcome [1] | outcome [2] | outcome [3] | outcome [4] | outcome [5] | outcome [6] | outcome [7] | outcome [8] | Potency [9] | outcome [10]
1 | CCC(C)(C)c1cc(-n2nc3ccccc3n2)c(O)c(C(C)(C)CC)c1 | inactive | inactive | inactive | inactive | inactive | inactive | inactive | inactive | inactive | –
2 | CCOP(=S)(Oc1cnc(C(C)(C)C)nc1)OC(C)C (stereo unspecified) | inactive | inactive | inactive | inactive | inactive | inactive | inactive | inactive | inactive | inactive
3 | ClCC(Cl)Cl | inactive | inactive | inactive | inactive | inactive | inactive | inactive | – | – | –
4 | CCN(CC)CCOC(=O)C(C)(c1ccccc1)c1ccccc1 | inactive | inactive | inactive | inactive | inactive | inactive | inactive | – | – | –
5 | CC(C)NCC(O)c1ccc(N)c(C#N)c1 (stereo unspecified) | inactive | inactive | inactive | inactive | inactive | – | inactive | inactive | inactive | inactive
6 | CCN(Cc1ccc(Cl)nc1)/C(=C/[N+](=O)[O-])NC | inactive | inactive | inactive | inactive | inactive | – | inactive | inactive | inactive | inactive
7 | CCSC(=O)N(CC)C1CCCCC1 | inactive | inactive | inactive | inactive | inactive | – | inactive | inactive | – | inactive
8 | CCC(C)n1c(=O)[nH]c(C)c(Br)c1=O (stereo unspecified) | inactive | inactive | inactive | inactive | inactive | – | inactive | – | – | inactive
9 | COc1ccc(C(=O)N2CCCC2=O)cc1 | inactive | inactive | inactive | inactive | inactive | – | inactive | inactive | inactive | inactive
10 | CC1(C(=O)Nc2ccc(O)c(Cl)c2Cl)CCCCC1 | inactive | inactive | inactive | inactive | inactive | – | inactive | – | – | inactive
11 | CNC(=O)N(C)c1nc2ccccc2s1 | inactive | inactive | inactive | inactive | inactive | inactive | inactive | inactive | inactive | –
12 | COc1ncc(F)c2nc(S(=O)(=O)Nc3c(F)cccc3F)nn12 | inactive | inactive | inactive | inactive | inactive | inactive | inactive | inactive | inactive | –
13 | ClC(Cl)C(Cl)Cl | inactive | inactive | inactive | inactive | inactive | – | inactive | inactive | inactive | inactive
14 | Cc1ncc(CNC(=O)N(CCCl)N=O)c(N)n1 | inactive | inactive | inactive | inactive | inactive | inactive | inactive | inactive | inactive | –
15 | c1cc[c]([Hg][c]2ccccc2)cc1 | inactive | inactive | inactive | inactive | inactive | inactive | inactive | inactive | 347 nM (active) | –
16 | COC(=O)c1ccccc1S(=O)(=O)NC(=O)Nc1nc(C)cc(C)n1 | inactive | inactive | inactive | inactive | inactive | inactive | inactive | inactive | inactive | –
17 | [Cl][Sn]([Cl])([Cl])[Cl] | inactive | inactive | inactive | inactive | inactive | – | inactive | inactive | inactive | inactive
18 | C1CCC(C2CCCCC2)CC1 | inactive | inactive | inactive | inactive | inactive | – | inactive | – | – | inactive
19 | O=P(O)(Oc1ccccc1)Oc1ccccc1 | inactive | inactive | inactive | inactive | inactive | inactive | inactive | inactive | inactive | –
